Assay [1] is described as follows: optical density shifts of acrAB sulA E. coli – strain DRC41, OD650, 48 h, E. coli filamentation inducer project, primary screen (AID 1152).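 Further: E. coli MC1000 strain DRC41 lacking acrAB efflux pump and sulA.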 As to conditions: higher = more signal, called active from +8 up or from −8 down.
Assay [2] can be described thus: probe aLefty1 binding on compound microarray – biochemical, small-molecule microarray, 635/667 nm fluorescence, primary screen (AID 1153).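 Further: score merges spot fluorescence with signal-to-noise ratio from the scanned slide images.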 As to conditions: higher = more signal.
The nature of assay [3]: plasmodial surface anion channel blockers, osmotic lysis – cell-based, P. falciparum Indochina, OD700, 1 h, primary screen (AID 1154). As to conditions: P. falciparum Indochina infected RBC osmotic lysis, higher = more signal, called active from +8 up or from −8 down.
Assay [4] can be described thus: plasmodial surface anion channel blockers, osmotic lysis – cell-based, P. falciparum Indochina, OD700, 2 h, primary screen (AID 1155).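 Further: lysis reports solute entry through the parasite surface anion channel PSAC.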 As to conditions: P. falciparum Indochina infected erythrocytes, higher = more signal, called active from +8 up or from −8 down.
Assay [5] is described as follows: changes in parasitized red cell lysis, either direction – P. falciparum Indochina, OD700, 3 h, PSAC antagonist project, primary screen (AID 1156). As to conditions: P. falciparum-infected erythrocytes, osmotic lysis, higher = more signal, called active from +8 up or from −8 down.
The nature of assay [6]: plasmodial surface anion channel blockers, osmotic lysis – cell-based, P. falciparum Indochina, OD700, 18 h, primary screen (AID 1157). As to conditions: P. falciparum Indochina infected erythrocytes, osmotic lysis OD700, 18 h; higher = more signal, called active from +8 up or from −8 down.
Assay [7] in a line: S6 kinase pathway phospho-S6 level changes – cell-based, A549, cytoblot, luminescence, serum-stimulated, primary screen (AID 1158).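 Further: serum-stimulated A549 lung adenocarcinoma cells; signal is phosphorylated S6 detected by cytoblot immunostaining with HRP secondary.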 As to conditions: 5 h, higher = more signal.
The target of assay [8] is NADPH oxidase 2 (Homo sapiens) (UniProt P04839). The assay can be described thus: compounds shifting NOX2 Amplex Red fluorescence – cell-based, HEK293-NOX2, PMA-stimulated, NOX inhibitor project, primary screen (AID 1159). Further: test concentration not given here. As to conditions: 45 min, higher = more signal, called active from +8 up or from −8 down.
For assay [9], the target named is NADPH oxidase 4 (Homo sapiens) (UniProt Q9NPH5). In words: compounds shifting NOX4 Amplex Red fluorescence – cell-based, HEK293-NOX4, tetracycline-induced, NOX inhibitor project, primary screen (AID 1160). As to conditions: HEK293-NOX4, Amplex Red H2O2 fluorescence, 45 min; higher = more signal, called active from +8 up or from −8 down.
In assay [10] the target is NADPH oxidase 5 (Homo sapiens) (UniProt Q96PH1). In words: compounds shifting NOX5 Amplex Red fluorescence – cell-based, HEK293-NOX5, NOX inhibitor project, primary screen (AID 1161). As to conditions: HEK293-NOX5, ionomycin, 45 min, higher = more signal.
The nature of assay [11]: compound effects on lung adenocarcinoma cell viability – A549, calcein-AM fluorescence, 48 h, basal, profiling panel (AID 1162). Further: test concentration not given here. As to conditions: higher = more signal.
A short description of assay [12]: compound effects on differentiated 3T3-L1 adipocyte viability – cell-based, 3T3-L1 adipocytes, calcein-AM fluorescence, 48 h, basal, profiling panel (AID 1163). Further: test concentration not given here. As to conditions: 3T3-L1 adipocytes viability, higher = more signal.
Assay [13] is described as follows: compound effects on hepatocellular carcinoma cell viability – HepG2, calcein-AM fluorescence, 48 h, basal, profiling panel (AID 1164). Further: test concentration not given here. As to conditions: higher = more signal.
Assay [14] in a line: compound effects on multiple myeloma cell viability – MM1S, calcein-AM fluorescence, 48 h, basal, profiling panel (AID 1165). Further: test concentration not given here. As to conditions: higher = more signal.
Assay [15] is described as follows: calcein-AM signal in unstimulated myeloma cells – cell-based, calcein-AM fluorescence, 48 h, PK04 Diversity Set, profiling panel (AID 1166).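 Further: cells grown under basal conditions without added stimulus; test concentration not given here.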 As to conditions: RPMI8226 myeloma viability, higher = more signal.
Assay [16] in a line: JC-1 mitochondrial signal, unstimulated HepG2 cells – cell-based, JC-1 fluorescence, 24 h, 100 nL compound, profiling panel (AID 1167). Further: test concentration not given here. As to conditions: HepG2 mitochondrial potential, higher = more signal.
A short description of assay [17]: JC-1 mitochondrial signal, unstimulated adipocytes – cell-based, JC-1 fluorescence, 3T3-L1 adipocytes, 24 h, 100 nL compound, profiling panel (AID 1168). Further: test concentration not given here. As to conditions: JC-1 mitochondrial fluorescence, higher = more signal, called active from +8 up or from −8 down.
Assay [18] is described as follows: JC-1 mitochondrial signal, unstimulated myeloma cells – cell-based, JC-1 fluorescence, RPMI8226, 24 h, 100 nL compound, profiling panel (AID 1169). Further: test concentration not given here. As to conditions: JC-1 mitochondrial potential fluorescence, higher = more signal.
Assay [19] is described as follows: JC-1 mitochondrial signal, unstimulated MM1S myeloma – cell-based, JC-1 fluorescence, 24 h, 100 nL compound, profiling panel (AID 1170). Further: test concentration not given here. As to conditions: MM1S mitochondrial potential, higher = more signal.
Assay [20] is described as follows: resazurin metabolic signal in A549 cells – cell-based, resazurin fluorescence, 24 h, PK04 Diversity Set, profiling panel (AID 1171). Further: test concentration not given here. As to conditions: A549 viability, higher = more signal, called active from +8 up or from −8 down. Background: The colour change of resazurin is a common sign of viable cells or microbes.

The source of these data is PubChem BioAssay.

Active and inactive are the calls of the source.

NADPH oxidase 4 (Homo sapiens), sequence (Q9NPH5 whole entry, looked up): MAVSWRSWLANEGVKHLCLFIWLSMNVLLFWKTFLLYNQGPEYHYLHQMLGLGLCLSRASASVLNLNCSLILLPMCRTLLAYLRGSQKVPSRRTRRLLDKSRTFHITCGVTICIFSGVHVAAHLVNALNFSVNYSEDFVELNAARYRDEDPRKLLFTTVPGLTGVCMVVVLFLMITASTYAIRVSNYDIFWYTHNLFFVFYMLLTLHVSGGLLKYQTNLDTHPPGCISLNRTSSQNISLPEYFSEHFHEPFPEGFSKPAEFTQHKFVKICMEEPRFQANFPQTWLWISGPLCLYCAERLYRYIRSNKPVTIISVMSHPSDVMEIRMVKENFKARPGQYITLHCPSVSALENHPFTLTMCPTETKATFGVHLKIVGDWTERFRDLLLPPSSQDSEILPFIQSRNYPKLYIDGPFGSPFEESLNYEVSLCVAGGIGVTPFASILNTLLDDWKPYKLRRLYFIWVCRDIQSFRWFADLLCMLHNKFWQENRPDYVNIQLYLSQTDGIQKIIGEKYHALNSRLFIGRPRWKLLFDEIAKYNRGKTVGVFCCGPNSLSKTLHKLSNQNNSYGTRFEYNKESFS
NADPH oxidase 5 (Homo sapiens), sequence (Q96PH1 whole entry, looked up): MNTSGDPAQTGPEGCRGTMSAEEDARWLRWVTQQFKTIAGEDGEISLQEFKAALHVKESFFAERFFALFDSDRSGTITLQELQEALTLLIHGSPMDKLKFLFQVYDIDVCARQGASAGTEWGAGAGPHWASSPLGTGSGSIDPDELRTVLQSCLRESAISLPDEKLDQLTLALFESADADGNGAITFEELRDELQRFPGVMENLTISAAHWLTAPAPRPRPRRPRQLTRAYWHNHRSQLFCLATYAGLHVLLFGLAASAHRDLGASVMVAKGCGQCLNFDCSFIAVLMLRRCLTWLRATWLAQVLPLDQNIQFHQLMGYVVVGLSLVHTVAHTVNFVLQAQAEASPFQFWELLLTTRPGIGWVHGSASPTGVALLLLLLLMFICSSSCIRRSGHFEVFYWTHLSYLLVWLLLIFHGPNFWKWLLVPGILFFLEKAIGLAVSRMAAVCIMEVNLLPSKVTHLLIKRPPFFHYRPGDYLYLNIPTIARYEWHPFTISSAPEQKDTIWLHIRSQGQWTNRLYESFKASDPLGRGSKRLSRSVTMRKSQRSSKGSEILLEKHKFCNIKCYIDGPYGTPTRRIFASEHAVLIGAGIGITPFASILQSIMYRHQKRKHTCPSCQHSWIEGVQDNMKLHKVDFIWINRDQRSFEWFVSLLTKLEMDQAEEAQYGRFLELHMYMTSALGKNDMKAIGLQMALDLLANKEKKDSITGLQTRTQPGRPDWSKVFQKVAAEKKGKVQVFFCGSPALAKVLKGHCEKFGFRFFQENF
NADPH oxidase 2 (Homo sapiens), sequence (P04839 whole entry, looked up): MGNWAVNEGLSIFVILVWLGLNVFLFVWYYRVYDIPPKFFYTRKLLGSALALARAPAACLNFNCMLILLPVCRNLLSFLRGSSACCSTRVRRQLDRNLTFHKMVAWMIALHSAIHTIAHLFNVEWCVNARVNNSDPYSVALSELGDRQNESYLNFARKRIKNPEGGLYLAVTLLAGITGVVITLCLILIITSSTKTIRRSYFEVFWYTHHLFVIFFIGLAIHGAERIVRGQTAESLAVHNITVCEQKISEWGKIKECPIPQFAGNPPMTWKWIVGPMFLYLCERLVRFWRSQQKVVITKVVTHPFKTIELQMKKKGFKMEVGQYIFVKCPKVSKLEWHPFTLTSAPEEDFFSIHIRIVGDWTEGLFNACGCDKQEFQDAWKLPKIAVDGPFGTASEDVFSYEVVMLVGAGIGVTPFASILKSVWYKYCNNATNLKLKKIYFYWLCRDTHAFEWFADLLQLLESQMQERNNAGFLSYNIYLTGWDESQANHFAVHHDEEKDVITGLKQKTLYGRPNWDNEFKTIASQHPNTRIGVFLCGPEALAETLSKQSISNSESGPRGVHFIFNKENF

As for `NC(=O)NCC#Cc1ccc2c(c1)[C@]1(C(=O)N2)[C@H](C(=O)N2CCCCCCC2)[C@H]2C(=O)O[C@H](c3ccccc3)[C@H](c3ccccc3)N2[C@@H]1c1ccc(O)cc1`, the z-score in assay [1] was -0.504 (inactive); in [3], -0.268 (inactive); in assay [4], -0.0915 (inactive); in assay [5], -0.117 (inactive); in assay [6] it was -0.0064 (inactive); in assay [7], -0.602. Also, the z-score was 1.67 (inactive) in [8]; 0.541 (inactive) in assay [9]; 1.15 in assay [10]; -0.491 in assay [11]; -0.542 in assay [12]; -0.0358 in assay [13]. In addition, the z-score in [14] is -0.499; in [15], -0.193; in [16], -1.98; in assay [17] it was -0.35 (inactive); in [18], -0.981; in [19], 0.0512. Besides, in assay [20], the z-score is -0.0116 (inactive). The compound also showed a composite z-score in assay [2] of 2.3.

On to `C=CCC(OC(C)=O)[C@@H]1[C@@H](N(Cc2ccc(-c3ccccc3)cc2)C(=O)c2ccc(C)cc2)c2cc(OCCCO)ccc2N1C(=O)c1ccc2ccccc2c1` (stereo not given in full), for which the z-score in assay [1] is 2.09 (inactive); in [3], 0.0032 (inactive); in [4], -0.792 (inactive); in assay [5] it was -1.31 (inactive); in [6] it was -1.33 (inactive); in [7], 1.18. For the same compound, the z-score in assay [8] is -0.167 (inactive); in [9], 0.972 (inactive); in assay [10], 1.94; in [11] it was 2.26; in assay [12] it was 0.558; in assay [13], 1.71. The z-score in [14] was 0.697; in [15] it was -0.481; in [16] it was 3.18; in assay [17], -0.379 (inactive); in assay [18], 0.0174; in [19], 0.593. In assay [20], the z-score was 0.864 (inactive). In addition, the composite z-score in [2] turned out to be 0.0367.

For `COC(=O)[C@@]1(Cc2ccc(OC)cc2)[C@H]2c3cc(C(=O)N4CCCC4)n(CCc4ccc(OC)c(Br)c4)c3C[C@H]2CN1C(=O)c1ccccc1`, the z-score in assay [1] is -0.536 (inactive); in [3] it was 2.64 (inactive); in assay [4], 0.809 (inactive); in [5] it was -0.0758 (inactive); in [6] it was 0.568 (inactive); in assay [7], 0.348. The z-score in [8] was 0.798 (inactive); in assay [9], 0.0418 (inactive); in assay [10], -0.759; in assay [11] it was -0.572; in [12], -0.3; in assay [13], 0.347. The z-score in assay [14] is -0.245; in assay [15], -1.51; in assay [16] it was 2.24; in assay [17], -0.641 (inactive); in assay [18], -0.767; in assay [19], -0.569. Also, in [20], the z-score is 0.568 (inactive). Moreover, in [2], the composite z-score is 0.291.

Consider `COCCOC(=O)N1C(=O)[C@@]2(c3ccccc31)[C@H](C(=O)N1CCCCCCC1)[C@H]1C(=O)O[C@H](c3ccccc3)[C@H](c3ccccc3)N1[C@@H]2c1ccc(O)cc1`, for which the z-score is 1.51 (inactive) in [1]; 0.822 (inactive) in assay [3]; -0.0852 (inactive) in [4]; 0.367 (inactive) in assay [5]; -0.0764 (inactive) in [6]; 1.94 in assay [7]. For the same compound, the z-score in assay [8] was -3.28 (inactive); in assay [9] it was -0.538 (inactive); in [10], -4; in [11] it was 0.452; in assay [12], 0.688; in assay [13], 1.11. Besides, the z-score in [14] was -0.233; in assay [15], -1.54; in assay [16], -0.229; in [17], 1.45 (inactive); in assay [18], -0.564; in assay [19], -0.21. Moreover, the z-score in [20] is 0.17 (inactive). This compound also showed a composite z-score in [2] of 3.16.

With `CN(C)CCCNC(=O)[C@@H]1c2ccccc2C(=O)N(C2Cc3ccccc3C2)[C@H]1c1ccc(CO)cc1`, the z-score in [1] is 0.776 (inactive); in [3], 3.98 (inactive); in [4], 0.517 (inactive); in assay [5] it was 1.79 (inactive); in [6] it was 0.281 (inactive); in assay [7], -0.421. Moreover, the z-score in assay [8] was 0.498 (inactive); in assay [9], 1.25 (inactive); in [10], 0.545; in assay [11], 1.61; in assay [12], 0.121; in [13], 1.99. Also, the z-score in [14] was -0.233; in assay [15], -1.28; in assay [16], 3.81; in assay [17] it was 0.571 (inactive); in assay [18] it was -0.066; in assay [19], -0.311. In [20], the z-score is 0.267 (inactive). This compound also registered a composite z-score in assay [2] of -0.765.
